Test results: PubChem BioAssay (NCI)
About 83,000 compounds went through this panel and 20% of them were active in at least one assay; those are over-represented in the sample as a whole.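 Interpretation: 100, growth as untreated; towards 0, rising growth inhibition; 0, no net growth; 0 to -100, cell death. Compounds scoring below 10 were considered active.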 Activity calls are given as the source filed them.

How the values were obtained:
Assay in all cases: NCI-60 one-dose screen, 48 h (100 = growth as untreated, 0 = no growth, -100 = all killed)
Settings in all cases: 10 µM
DU-145 prostate = system: DU-145 prostate
MALME-3M melanoma = system: MALME-3M melanoma
MDA-MB-231 breast = system: MDA-MB-231 breast
RXF 393 renal = system: RXF 393 renal
SF-268 CNS = system: SF-268 CNS
SF-295 CNS = system: SF-295 CNS
SF-539 CNS = system: SF-539 CNS
UACC-257 melanoma = system: UACC-257 melanoma
M14 melanoma = system: M14 melanoma
HCT-15 colon = system: HCT-15 colon
HT29 colon = system: HT29 colon
SNB-75 CNS = system: SNB-75 CNS
SNB-19 CNS = system: SNB-19 CNS
U251 CNS = system: U251 CNS
PC-3 prostate = system: PC-3 prostate
SK-MEL-5 melanoma = system: SK-MEL-5 melanoma
UACC-62 melanoma = system: UACC-62 melanoma
LOX IMVI melanoma = system: LOX IMVI melanoma
SK-MEL-28 melanoma = system: SK-MEL-28 melanoma
K-562 leukemia = system: K-562 leukemia

Measured: growth

CCCCC(CC)CN=C(N)NC(N)=NCCCCCCN=C(N)NC(N)=NCC(CC)CCCC (stereo not drawn)
active: DU-145 prostate -98.1% | MALME-3M melanoma -73% | MDA-MB-231 breast -84.6% | RXF 393 renal -43.5% | SF-268 CNS -82.8% | SF-295 CNS -84.8% | SF-539 CNS -76.9% | UACC-257 melanoma -47.1% | M14 melanoma -65.1% | HCT-15 colon 7.37% | HT29 colon -82.8% | SNB-75 CNS -72.5% | SNB-19 CNS -87.2% | U251 CNS -89.8% | PC-3 prostate -69.7% | SK-MEL-5 melanoma -89.8% | UACC-62 melanoma -58% | LOX IMVI melanoma -80.8% | SK-MEL-28 melanoma -79.6%

C[C@@H](O)[C@H]1C(=O)N2C(C(=O)O)=C(SCCN=CN)C[C@H]12
active: DU-145 prostate -7.37% | MALME-3M melanoma -60.1% | MDA-MB-231 breast 9.83% | RXF 393 renal 1.5% | SF-268 CNS -4.56% | SF-295 CNS -5.26% | SF-539 CNS 3.65% | UACC-257 melanoma -31% | M14 melanoma -44.7% | HCT-15 colon 8.86% | HT29 colon -3.23% | SNB-75 CNS 0.941% | SNB-19 CNS 8.6% | U251 CNS 2.44% | PC-3 prostate 1.74% | SK-MEL-5 melanoma -87.2% | UACC-62 melanoma -38.8% | LOX IMVI melanoma -42.6% | SK-MEL-28 melanoma -41.3%

COc1ccc(Cc2cnc(N)nc2N)cc1OC
inactive: DU-145 prostate 114% | MALME-3M melanoma 113% | MDA-MB-231 breast 95.3% | RXF 393 renal 105% | SF-268 CNS 106% | SF-295 CNS 96.2% | SF-539 CNS 107% | UACC-257 melanoma 100% | M14 melanoma 108% | HCT-15 colon 101% | HT29 colon 99% | SNB-75 CNS 79.4% | SNB-19 CNS 100% | U251 CNS 97.1% | PC-3 prostate 88.6% | SK-MEL-5 melanoma 101% | UACC-62 melanoma 96.9% | LOX IMVI melanoma 97% | SK-MEL-28 melanoma 119%

COc1cc2nc(SCC(=O)Nc3cc(OC)c(OC)c(OC)c3)n(Cc3ccccc3)c(=O)c2cc1OC
active: SF-539 CNS 6.77% | SNB-75 CNS -1.98% | U251 CNS 6.92%
inactive: DU-145 prostate 54.6% | MALME-3M melanoma 45.6% | MDA-MB-231 breast 41% | RXF 393 renal 36.7% | SF-268 CNS 39.5% | SF-295 CNS 45.8% | UACC-257 melanoma 20.6% | M14 melanoma 39.3% | HCT-15 colon 90.2% | HT29 colon 61.9% | SNB-19 CNS 63.7% | PC-3 prostate 35.8% | SK-MEL-5 melanoma 67.2% | UACC-62 melanoma 76.3% | LOX IMVI melanoma 68.7% | SK-MEL-28 melanoma 60.5%

Nc1nc(Cl)nc2c1ncn2C1O[C@H](CO)[C@@H](O)[C@@H]1F (stereo partly drawn)
inactive: MALME-3M melanoma 60.9% | MDA-MB-231 breast 70% | RXF 393 renal 42.2% | SF-295 CNS 14.2% | SF-539 CNS 37.7% | UACC-257 melanoma 22.7% | HCT-15 colon 48.1% | HT29 colon 41.2% | SNB-75 CNS 37% | SNB-19 CNS 19% | U251 CNS 27% | PC-3 prostate 60.5% | SK-MEL-5 melanoma 32.1% | SK-MEL-28 melanoma 73.8%
active: DU-145 prostate -3.84% | SF-268 CNS 9.03% | M14 melanoma -48.4% | UACC-62 melanoma -10.3% | LOX IMVI melanoma 4.83%

OC[C@H]1OC([S-])[C@H](O)[C@@H](O)[C@@H]1O.[Au+] (stereo partly drawn)
inactive: DU-145 prostate 111% | MALME-3M melanoma 137% | MDA-MB-231 breast 70% | RXF 393 renal 93.2% | SF-268 CNS 88.2% | SF-295 CNS 113% | SF-539 CNS 84.3% | UACC-257 melanoma 90% | M14 melanoma 81.6% | HCT-15 colon 87.8% | HT29 colon 83.8% | SNB-75 CNS 98.8% | SNB-19 CNS 101% | U251 CNS 61.7% | PC-3 prostate 77.8% | SK-MEL-5 melanoma 68.5% | UACC-62 melanoma 63.3% | LOX IMVI melanoma 50.3% | SK-MEL-28 melanoma 68.9%

O=C1Cc2cc(CCN3CCN(c4nsc5ccccc45)CC3)c(Cl)cc2N1
inactive: DU-145 prostate 95.4% | MALME-3M melanoma 94.2% | MDA-MB-231 breast 89.5% | RXF 393 renal 91.7% | SF-268 CNS 92.9% | SF-295 CNS 91.9% | SF-539 CNS 105% | UACC-257 melanoma 86.3% | M14 melanoma 105% | HCT-15 colon 85.1% | HT29 colon 90.1% | SNB-75 CNS 78.8% | SNB-19 CNS 94.1% | U251 CNS 94.7% | PC-3 prostate 72.3% | SK-MEL-5 melanoma 92% | UACC-62 melanoma 84.8% | LOX IMVI melanoma 96.8% | SK-MEL-28 melanoma 90.3%

O=C(Nc1ccc(OCc2nnc(-c3ccc(Cl)cc3)o2)c(F)c1)Nc1ccc(Cl)c(C(F)(F)F)c1
inactive: K-562 leukemia 11.2% | SF-268 CNS 22.5% | SF-539 CNS 12.3% | SNB-75 CNS 20.4%
active: DU-145 prostate 9.34% | RXF 393 renal -10.2% | SF-295 CNS 1.05% | UACC-257 melanoma -4.65% | M14 melanoma 3.31% | HCT-15 colon 9.78% | HT29 colon -3.97% | U251 CNS -2.02% | PC-3 prostate 5.92% | SK-MEL-5 melanoma -35.7% | LOX IMVI melanoma 3.22%
